“And” between values parts separate entries of the source, which are not always exact repeats. Equal values may be shown once. Screen size: about 5,500 compounds; about 2,000 (36%) were called active. Another 18% or so got no clear call; they are omitted. Rule as the data show it: active = normalized growth mostly below about 0.91 (no sharp cut-off); inconclusive = no clear call, values can overlap the other calls; inactive = mostly above about 0.92. The list shows a part of the results.
Experiment: chemical genetic growth profiling, strain panel (AID 1159580);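 also: tested at 20 µM; growth read once vehicle control cultures reached saturation at 30 °C; 1 = growth at the plate median or of vehicle wells; lower values mean less growth of the strain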
Conditions: S. cerevisiae deletion strains, growth OD

Measured: normalized growth

C[n+]1cccc(C(=O)[O-])c1
inactive: locus YAL013W, strain DEP1, stronger effect = lower value 1.01 | locus YAL021C, strain ccr4, stronger effect = lower value 1.02 | locus YAL026C, strain drs2, stronger effect = lower value 0.972 | locus YAL030W, strain snc1, stronger effect = lower value 0.982 | locus YBL061C, strain skt5, stronger effect = lower value 0.975 | locus YBR009C, strain hhf1, stronger effect = lower value 0.99 | locus YBR021W, strain FUR4, stronger effect = lower value 1 | locus YBR023C, strain chs3, stronger effect = lower value 0.963 | locus YBR171W, strain sec66, stronger effect = lower value 0.958 | locus YBR229C, strain ROT2, stronger effect = lower value 1.01 | locus YBR231C, strain swc5, stronger effect = lower value 0.97 | locus YBR279W, strain paf1, stronger effect = lower value 0.972 | locus YCL011C, strain gbp2, stronger effect = lower value 0.97 | locus YCL016C, strain dcc1, stronger effect = lower value 0.998 | locus YCL029C, strain bik1, stronger effect = lower value 0.993 | locus YCL069W, strain vba3, stronger effect = lower value 0.941 | locus YCR088W, strain abp1, stronger effect = lower value 0.963 | locus YDL005C, strain med2, stronger effect = lower value 0.952 | locus YDL035C, strain GPR1, stronger effect = lower value 1.03 | locus YDL040C, strain nat1, stronger effect = lower value 0.981 | locus YDL074C, strain BRE1, stronger effect = lower value 1.03 | locus YDL101C, strain DUN1, stronger effect = lower value 1.03 | locus YDL134C, strain PPH21, stronger effect = lower value 1.07 | locus YDL185W, strain tfp1, stronger effect = lower value 0.999 | locus YDL192W, strain arf1, stronger effect = lower value 1.01 | locus YDR001C, strain nth1, stronger effect = lower value 0.965 | locus YDR069C, strain doa4, stronger effect = lower value 0.958 | locus YDR101C, strain arx1, stronger effect = lower value 0.995 | locus YDR137W, strain rgp1, stronger effect = lower value 0.974 | locus YDR150W, strain NUM1, stronger effect = lower value 1.01 | locus YDR159W, strain sac3, stronger effect = lower value 0.97 | locus YDR162C, strain NBP2, stronger effect = lower value 1.07 | locus YDR195W, strain ref2 0.91 | locus YDR297W, strain sur2, stronger effect = lower value 0.975 | locus YDR318W, strain mcm21, stronger effect = lower value 0.994 | locus YDR334W, strain swr1, stronger effect = lower value 0.965 | locus YDR335W, strain msn5, stronger effect = lower value 0.952 | locus YDR388W, stronger effect = lower value 0.996 | locus YDR392W, strain spt3, stronger effect = lower value 0.987 | locus YDR502C, strain sam2, stronger effect = lower value 1 | locus YEL003W, strain gim4, stronger effect = lower value 0.964 | locus YEL037C, strain rad23, stronger effect = lower value 0.964 | locus YEL061C, strain CIN8 (second series), stronger effect = lower value 0.923 | locus YEL061C, strain CIN8, stronger effect = lower value 1.01 | locus YER015W, strain faa2, stronger effect = lower value 0.983 | locus YER016W, strain bim1, stronger effect = lower value 0.967 | locus YER110C, stronger effect = lower value 0.995 | locus YER111C, strain swi4, stronger effect = lower value 0.942 | locus YER155C, strain BEM2 (second series), stronger effect = lower value 0.992 | locus YER155C, strain BEM2, stronger effect = lower value 0.999 | locus YER167W, strain BCK2, stronger effect = lower value 1.02 | locus YFR010W, strain ubp6, stronger effect = lower value 0.943 | locus YGL078C, strain dbp3, stronger effect = lower value 0.997 | locus YGL086W, strain mad1, stronger effect = lower value 1 | locus YGL167C, strain pmr1, stronger effect = lower value 0.984 | locus YGL173C, strain kem1, stronger effect = lower value 0.986 | locus YGL227W, strain vid30, stronger effect = lower value 0.957 | locus YGL240W, strain doc1, stronger effect = lower value 0.972 | locus YGL248W, strain PDE1, stronger effect = lower value 1.02 | locus YGL253W, strain hxk2, stronger effect = lower value 0.955 | locus YGR078C, strain PAC10, stronger effect = lower value 1.04 | locus YGR135W, strain pre9, stronger effect = lower value 1 | locus YGR229C, strain SMI1, stronger effect = lower value 1.04 | locus YGR252W, strain gcn5, stronger effect = lower value 0.966 | locus YHR013C, strain ard1, stronger effect = lower value 0.981 | locus YHR027C, strain rpn1, stronger effect = lower value 0.992 | locus YHR030C, strain SLT2, stronger effect = lower value 1.01 and 1.03 | locus YHR079C, strain IRE1 (second series), stronger effect = lower value 1.01 | locus YHR079C, strain IRE1, stronger effect = lower value 1.02 | locus YHR094C, strain hxt1, stronger effect = lower value 0.983 | locus YHR129C, strain ARP1, stronger effect = lower value 1.02 | locus YHR142W, strain chs7, stronger effect = lower value 0.955 | locus YHR200W, strain rpn10, stronger effect = lower value 1.01 | locus YIL066C, strain RNR3, stronger effect = lower value 1.05 | locus YIL073C, strain SPO22, stronger effect = lower value 1.02 | locus YIL125W, strain kgd1, stronger effect = lower value 0.984 | locus YIR030C, strain dcg1, stronger effect = lower value 1.01 | locus YJL092W, strain hpr5, stronger effect = lower value 0.937 | locus YJL095W, strain BCK1 (second series), stronger effect = lower value 0.971 | locus YJL095W, strain BCK1, stronger effect = lower value 1.07 and 1.01 | locus YJL115W, strain asf1, stronger effect = lower value 0.956 | locus YJL129C, strain trk1, stronger effect = lower value 0.936 | locus YJL134W, strain LCB3, stronger effect = lower value 1.01 | locus YJL154C, strain vps35, stronger effect = lower value 0.948 | locus YJL164C, strain tpk1, stronger effect = lower value 0.985 | locus YJL166W, strain qcr8, stronger effect = lower value 0.961 | locus YJL168C, strain set2, stronger effect = lower value 0.999 | locus YJL187C, strain SWE1 (second series), stronger effect = lower value 1.03 | locus YJL187C, strain SWE1, stronger effect = lower value 0.97 | locus YJR043C, strain POL32, stronger effect = lower value 1.04 | locus YJR066W, strain TOR1, stronger effect = lower value 0.975 | locus YJR075W, strain HOC1, stronger effect = lower value 1.03 | locus YKL009W, strain mrt4, stronger effect = lower value 1 | locus YKL068W, stronger effect = lower value 1.01 | locus YKL085W, strain MDH1 (second series), stronger effect = lower value 1.01 | locus YKL085W, strain MDH1, stronger effect = lower value 1.01 | locus YKL160W, strain elf1, stronger effect = lower value 0.996 | locus YKR001C, strain vps1, stronger effect = lower value 0.987 | locus YKR026C, strain gcn3, stronger effect = lower value 0.952 | locus YKR091W, strain srl3, stronger effect = lower value 0.966 | locus YLL001W, strain dnm1, stronger effect = lower value 0.97 | locus YLL026W, stronger effect = lower value 0.989 | locus YLL041C, strain sdh2, stronger effect = lower value 0.963 | locus YLR027C, strain aat2, stronger effect = lower value 0.983 | locus YLR039C, strain RIC1, stronger effect = lower value 1.12 | locus YLR058C, strain SHM2, stronger effect = lower value 1.02 | locus YLR102C, strain apc9, stronger effect = lower value 0.997 | locus YLR113W, strain HOG1, stronger effect = lower value 1.04 | locus YLR221C, strain rsa3, stronger effect = lower value 0.972 | locus YLR258W, strain gsy2, stronger effect = lower value 0.971 | locus YLR262C, strain YPT6 (second series), stronger effect = lower value 0.947 | locus YLR262C, strain YPT6, stronger effect = lower value 1.12 | locus YLR268W, strain sec22, stronger effect = lower value 1.02 | locus YLR320W, strain mms22, stronger effect = lower value 0.975 | locus YLR330W, strain CHS5, stronger effect = lower value 1.02 | locus YLR342W, strain FKS1 (second series), stronger effect = lower value 1.04 | locus YLR342W, strain FKS1, stronger effect = lower value 0.948 | locus YLR357W, strain rsc2, stronger effect = lower value 0.917 | locus YLR370C, strain arc18, stronger effect = lower value 0.972 | locus YLR371W, strain rom2, stronger effect = lower value 0.994 | locus YLR384C, strain iki3, stronger effect = lower value 0.961 | locus YLR418C, strain cdc73, stronger effect = lower value 1.02 | locus YML016C, strain PPZ1, stronger effect = lower value 1.02 | locus YML032C, strain rad52, stronger effect = lower value 1.01 | locus YML120C, strain ndi1, stronger effect = lower value 0.968 | locus YML124C, strain tub3, stronger effect = lower value 0.994 | locus YMR058W, strain fet3, stronger effect = lower value 0.986 | locus YMR078C, strain ctf18, stronger effect = lower value 0.998 | locus YMR125W, strain sto1, stronger effect = lower value 0.939 | locus YMR129W, stronger effect = lower value 0.975 | locus YMR205C, strain PFK2, stronger effect = lower value 0.974 | locus YMR223W, strain ubp8, stronger effect = lower value 1 | locus YMR231W, strain pep5, stronger effect = lower value 0.975 | locus YMR263W, strain SAP30, stronger effect = lower value 1.03 | locus YMR307W, strain GAS1, stronger effect = lower value 1.02 | locus YNL067W, strain RPL9B, stronger effect = lower value 1.03 | locus YNL071W, strain lat1, stronger effect = lower value 0.961 | locus YNL153C, strain GIM3, stronger effect = lower value 1.04 | locus YNL183C, strain NPR1, stronger effect = lower value 0.981 | locus YNL209W, strain ssb2, stronger effect = lower value 0.975 | locus YNL233W, strain BNI4, stronger effect = lower value 1.03 | locus YNL248C, strain rpa49, stronger effect = lower value 0.937 | locus YNL250W, strain rad50, stronger effect = lower value 0.999 | locus YNL271C, strain bni1, stronger effect = lower value 1 | locus YNL298W, strain CLA4, stronger effect = lower value 1.02 | locus YNL307C, strain MCK1, stronger effect = lower value 1 | locus YNL322C, strain KRE1 (second series), stronger effect = lower value 0.948 | locus YNL322C, strain KRE1, stronger effect = lower value 1 | locus YNR049C, strain mso1, stronger effect = lower value 0.962 | locus YNR052C, strain pop2, stronger effect = lower value 1 | locus YOL012C, strain htz1 1.15 | locus YOL147C, strain pex11, stronger effect = lower value 0.996 | locus YOR001W, strain rrp6, stronger effect = lower value 0.933 | locus YOR061W, strain CKA2, stronger effect = lower value 1.02 | locus YOR069W, strain VPS5, stronger effect = lower value 1.01 | locus YOR070C, strain gyp1, stronger effect = lower value 0.987 | locus YOR080W, strain dia2, stronger effect = lower value 0.978 | locus YOR083W, strain WHI5, stronger effect = lower value 0.992 | locus YOR106W, strain vam3, stronger effect = lower value 0.977 | locus YOR136W, strain idh2, stronger effect = lower value 1 | locus YOR144C, strain elg1, stronger effect = lower value 0.989 | locus YOR184W, strain ser1, stronger effect = lower value 1.02 | locus YOR231W, strain MKK1, stronger effect = lower value 1.04 | locus YOR265W, strain rbl2, stronger effect = lower value 0.98 | locus YOR270C, strain vph1, stronger effect = lower value 0.931 | locus YOR290C, strain snf2, stronger effect = lower value 1.01 | locus YOR316C, strain cot1, stronger effect = lower value 1.01 | locus YPL051W, strain arl3, stronger effect = lower value 0.999 | locus YPL055C, strain LGE1, stronger effect = lower value 1.02 | locus YPL078C, strain atp4, stronger effect = lower value 0.963 | locus YPL106C, strain sse1, stronger effect = lower value 0.932 | locus YPL240C, strain hsp82, stronger effect = lower value 0.963 | locus YPL241C, strain CIN2, stronger effect = lower value 1 | locus YPL256C, strain CLN2, stronger effect = lower value 1.02 | locus YPR119W, strain clb2, stronger effect = lower value 1.02 | locus YPR141C, strain kar3, stronger effect = lower value 1.01 | locus YPR163C, strain tif3, stronger effect = lower value 0.997 | locus YPR167C, strain met16, stronger effect = lower value 1.01 | strain wtn01, stronger effect = lower value 1.01

— PubChem BioAssay AID1159580 (chemical genetic matrix, 2015)
